Test results published in PubChem BioAssay.
Activity calls are given as the source filed them. Unless noted, the rule behind the calls is not given here.

Tests used:
[1] = tested on: Wnt5a (protein binding on small-molecule microarray); assay: small molecules binding Wnt5a protein – biophysical, small-molecule microarray, 635/667 nm fluorescence, primary screen (AID 1142); conditions: 635 nm fluorescence, higher = more signal;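 note: fluorescence read at 667 nm with signal to noise per printed feature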
[2] = ATP-based viability of Huh7 replicon cells – cell-based, CellTiter-Glo luminescence, basal, 48 h, cytotoxicity control for HCV replication inhibitor project, primary screen (AID 1143); conditions: higher = more signal, called active from +8 up or from −8 down;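 note: Huh7 hepatoma cells carrying a hepatitis C replication reporter with no stimulus; test concentration not given here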
[3] = Pseudomonas biofilm growth suppression – PAO1 strain, BacTiter-Glo luminescence, LB-PBS, primary screen (AID 1144); conditions: P. aeruginosa PAO1 biofilm, 12 h, higher = more signal
[4] = basal CRE-LacZ reporter activity in PC12 – cell-based, unstimulated, primary screen (AID 1145); conditions: no forskolin, luminescence, 4.5 h, higher = more signal, called active from +8 up or from −8 down
[5] = forskolin-driven CRE-LacZ activity in PC12 – cell-based, CRE-LacZ reporter, forskolin-stimulated, primary screen (AID 1146); conditions: luminescence, 4.5 h, higher = more signal, called active from +8 up or from −8 down;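 note: PC12 cells with 6xCRE LacZ reporter stimulated by forskolin 10 µM; beta-galactosidase reporter signal reflecting CREB driven transcription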
[6] = molecular target: Streptavidin (Streptomyces avidinii) (UniProt P22629); assay: compounds binding control protein streptavidin – biophysical, small-molecule microarray, 635/667 nm fluorescence, artefact control for SMM compound annotation, primary screen (AID 1147); conditions: higher = more signal;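 note: signal reflects streptavidin binding to arrayed compounds as a control protein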
Sequence of Streptavidin (Streptomyces avidinii) (P22629 whole entry, looked up): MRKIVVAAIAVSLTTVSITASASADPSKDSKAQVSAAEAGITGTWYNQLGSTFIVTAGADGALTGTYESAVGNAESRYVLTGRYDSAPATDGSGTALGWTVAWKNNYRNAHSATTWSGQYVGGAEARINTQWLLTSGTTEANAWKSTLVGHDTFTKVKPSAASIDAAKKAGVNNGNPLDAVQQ

[7] = probe aInhba binding on compound microarray – biochemical, small-molecule microarray, 635/667 nm fluorescence, primary screen (AID 1148); conditions: higher = more signal;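 note: score merges 667nm spot fluorescence with signal-to-noise for antibody binding to printed compounds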
Torsin-1A (Homo sapiens) [8] = molecular target: Torsin-1A (Homo sapiens) (UniProt O14656); assay: TOR1A wild-type binding on microarray – cell lysate, small-molecule microarray, lysate, 635/667 nm, primary screen (AID 1149); conditions: COS7 hTOR1A-WT lysate, 635 nm fluorescence, higher = more signal
Sequence of Torsin-1A (Homo sapiens) (O14656 whole entry, looked up): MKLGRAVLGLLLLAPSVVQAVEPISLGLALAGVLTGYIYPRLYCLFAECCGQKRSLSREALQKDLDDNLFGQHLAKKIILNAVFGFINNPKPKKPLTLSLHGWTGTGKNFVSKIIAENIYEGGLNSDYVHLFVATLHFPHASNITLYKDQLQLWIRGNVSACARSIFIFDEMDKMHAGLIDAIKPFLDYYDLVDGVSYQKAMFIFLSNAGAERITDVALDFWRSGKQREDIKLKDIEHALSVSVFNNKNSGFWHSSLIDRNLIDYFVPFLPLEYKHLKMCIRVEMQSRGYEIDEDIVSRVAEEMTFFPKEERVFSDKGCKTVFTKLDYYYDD

Torsin-1A (Homo sapiens) [9] = molecular target: Torsin-1A (Homo sapiens) (UniProt O14656); assay: torsin A mutant lysate binding on microarrays – cell lysate, small-molecule microarray, COS7 lysate, 635/667 nm fluorescence, primary screen (AID 1150); conditions: COS7 hTOR1A mutant lysate, 635 nm fluorescence, higher = more signal;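 note: score pools 667 nm emission and signal to noise measuring lysate protein binding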
[10] = tested on: Sonic hedgehog protein (Shh); assay: Sonic hedgehog microarray binding compounds – biochemical, small-molecule microarray, 635/667 nm fluorescence, primary screen (AID 1151); conditions: 635 nm fluorescence, higher = more signal;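 note: Shh protein binding to compounds spotted on small-molecule microarray slides; score combines spot fluorescence intensity with signal-to-noise across triplicate slides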
[11] = optical density shifts of acrAB sulA E. coli – strain DRC41, OD650, 48 h, E. coli filamentation inducer project, primary screen (AID 1152); conditions: higher = more signal, called active from +8 up or from −8 down;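 note: E. coli MC1000 strain DRC41 lacking acrAB efflux pump and sulA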
[12] = probe aLefty1 binding on compound microarray – biochemical, small-molecule microarray, 635/667 nm fluorescence, primary screen (AID 1153); conditions: higher = more signal;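 note: score merges spot fluorescence with signal-to-noise ratio from the scanned slide images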
[13] = plasmodial surface anion channel blockers, osmotic lysis – cell-based, P. falciparum Indochina, OD700, 1 h, primary screen (AID 1154); conditions: P. falciparum Indochina infected RBC osmotic lysis, higher = more signal, called active from +8 up or from −8 down
[14] = plasmodial surface anion channel blockers, osmotic lysis – cell-based, P. falciparum Indochina, OD700, 2 h, primary screen (AID 1155);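 note: lysis reports solute entry through the parasite surface anion channel PSAC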; conditions: P. falciparum Indochina infected erythrocytes, higher = more signal, called active from +8 up or from −8 down
[15] = changes in parasitized red cell lysis, either direction – P. falciparum Indochina, OD700, 3 h, PSAC antagonist project, primary screen (AID 1156); conditions: P. falciparum-infected erythrocytes, osmotic lysis, higher = more signal, called active from +8 up or from −8 down
[16] = plasmodial surface anion channel blockers, osmotic lysis – cell-based, P. falciparum Indochina, OD700, 18 h, primary screen (AID 1157); conditions: P. falciparum Indochina infected erythrocytes, osmotic lysis OD700, 18 h; higher = more signal, called active from +8 up or from −8 down
[17] = S6 kinase pathway phospho-S6 level changes – cell-based, A549, cytoblot, luminescence, serum-stimulated, primary screen (AID 1158); conditions: 5 h, higher = more signal;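 note: serum-stimulated A549 lung adenocarcinoma cells; signal is phosphorylated S6 detected by cytoblot immunostaining with HRP secondary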
[18] = molecular target: NADPH oxidase 2 (Homo sapiens) (UniProt P04839); assay: compounds shifting NOX2 Amplex Red fluorescence – cell-based, HEK293-NOX2, PMA-stimulated, NOX inhibitor project, primary screen (AID 1159); conditions: 45 min, higher = more signal, called active from +8 up or from −8 down; note: test concentration not given here
Sequence of NADPH oxidase 2 (Homo sapiens) (P04839 whole entry, looked up): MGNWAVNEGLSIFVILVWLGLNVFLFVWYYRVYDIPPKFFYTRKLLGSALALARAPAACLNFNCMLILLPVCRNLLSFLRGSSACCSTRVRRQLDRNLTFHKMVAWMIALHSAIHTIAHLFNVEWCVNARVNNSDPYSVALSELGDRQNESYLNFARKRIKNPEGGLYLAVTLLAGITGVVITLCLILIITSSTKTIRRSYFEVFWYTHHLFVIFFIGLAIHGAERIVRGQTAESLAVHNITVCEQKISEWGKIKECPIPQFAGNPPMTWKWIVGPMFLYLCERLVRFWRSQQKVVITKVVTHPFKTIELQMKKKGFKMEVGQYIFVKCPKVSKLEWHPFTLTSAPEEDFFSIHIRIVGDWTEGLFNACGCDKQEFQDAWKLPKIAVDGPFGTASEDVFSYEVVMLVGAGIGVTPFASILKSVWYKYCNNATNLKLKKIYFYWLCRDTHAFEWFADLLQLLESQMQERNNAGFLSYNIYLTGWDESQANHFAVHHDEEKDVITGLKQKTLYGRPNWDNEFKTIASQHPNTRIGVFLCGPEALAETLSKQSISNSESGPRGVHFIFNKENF

[19] = molecular target: NADPH oxidase 4 (Homo sapiens) (UniProt Q9NPH5); assay: compounds shifting NOX4 Amplex Red fluorescence – cell-based, HEK293-NOX4, tetracycline-induced, NOX inhibitor project, primary screen (AID 1160); conditions: HEK293-NOX4, Amplex Red H2O2 fluorescence, 45 min; higher = more signal, called active from +8 up or from −8 down
Sequence of NADPH oxidase 4 (Homo sapiens) (Q9NPH5 whole entry, looked up): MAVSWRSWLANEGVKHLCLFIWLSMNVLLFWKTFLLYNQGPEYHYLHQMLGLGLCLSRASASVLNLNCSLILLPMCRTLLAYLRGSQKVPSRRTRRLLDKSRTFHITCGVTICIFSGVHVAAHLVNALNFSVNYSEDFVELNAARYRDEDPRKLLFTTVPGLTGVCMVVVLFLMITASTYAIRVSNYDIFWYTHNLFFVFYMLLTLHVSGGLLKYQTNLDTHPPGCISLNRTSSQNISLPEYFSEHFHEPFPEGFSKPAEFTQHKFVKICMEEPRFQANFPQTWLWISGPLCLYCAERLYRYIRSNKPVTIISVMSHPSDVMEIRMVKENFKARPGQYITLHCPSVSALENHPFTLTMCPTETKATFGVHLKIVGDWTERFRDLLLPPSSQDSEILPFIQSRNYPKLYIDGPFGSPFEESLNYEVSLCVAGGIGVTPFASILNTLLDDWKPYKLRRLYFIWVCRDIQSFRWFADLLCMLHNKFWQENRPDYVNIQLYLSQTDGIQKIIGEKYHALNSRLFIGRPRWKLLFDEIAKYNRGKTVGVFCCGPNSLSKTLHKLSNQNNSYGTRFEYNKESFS

[20] = molecular target: NADPH oxidase 5 (Homo sapiens) (UniProt Q96PH1); assay: compounds shifting NOX5 Amplex Red fluorescence – cell-based, HEK293-NOX5, NOX inhibitor project, primary screen (AID 1161); conditions: HEK293-NOX5, ionomycin, 45 min, higher = more signal
Sequence of NADPH oxidase 5 (Homo sapiens) (Q96PH1 whole entry, looked up): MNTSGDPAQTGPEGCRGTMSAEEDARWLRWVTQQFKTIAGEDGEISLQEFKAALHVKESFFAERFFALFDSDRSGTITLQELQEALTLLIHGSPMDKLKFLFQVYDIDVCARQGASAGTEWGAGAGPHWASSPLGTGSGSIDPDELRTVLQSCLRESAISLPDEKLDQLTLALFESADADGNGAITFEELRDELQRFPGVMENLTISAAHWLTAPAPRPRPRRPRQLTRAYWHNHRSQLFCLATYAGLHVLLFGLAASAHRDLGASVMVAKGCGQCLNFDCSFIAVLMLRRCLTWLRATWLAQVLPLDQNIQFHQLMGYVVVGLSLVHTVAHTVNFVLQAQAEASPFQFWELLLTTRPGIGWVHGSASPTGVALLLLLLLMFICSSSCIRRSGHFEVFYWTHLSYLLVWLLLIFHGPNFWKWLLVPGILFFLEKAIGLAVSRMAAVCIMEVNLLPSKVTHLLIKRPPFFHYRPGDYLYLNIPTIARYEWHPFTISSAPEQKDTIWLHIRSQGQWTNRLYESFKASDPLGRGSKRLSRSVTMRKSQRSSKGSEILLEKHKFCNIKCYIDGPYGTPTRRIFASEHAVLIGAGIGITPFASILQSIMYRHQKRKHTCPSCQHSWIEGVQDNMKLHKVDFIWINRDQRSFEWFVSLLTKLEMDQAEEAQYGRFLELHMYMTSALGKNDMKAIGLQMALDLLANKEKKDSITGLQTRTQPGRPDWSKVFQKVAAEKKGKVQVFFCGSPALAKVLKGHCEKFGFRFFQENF

Compound | composite z-score [1] | z-score [2] | z-score [3] | z-score [4] | z-score [5] | composite z-score [6] | composite z-score [7] | composite z-score (Torsin-1A (Homo sapiens) [8]) | composite z-score (Torsin-1A (Homo sapiens) [9]) | composite z-score [10] | z-score [11] | composite z-score [12] | z-score [13] | z-score [14] | z-score [15] | z-score [16] | z-score [17] | z-score [18] | z-score [19] | z-score [20]
CC(C)[C@H]1NC(=O)[C@@]23C(=O)N[C@@H](Cc4ccccc4)C2[C@H](C)[C@@]2(C)O[C@H]2C3/C=C/CCC/C=C/CNC(=O)[C@H](Cc2ccccc2)NC1=O (stereo not given in full) | -0.178 | -1.23 (inactive) | 1.01 (inactive) | 1.4 (inactive) | -0.723 (inactive) | -0.77 | -0.152 | 0.343 | 0.671 | 2.03 | -0.246 (inactive) | 0.0582 | 1.18 (inactive) | 0.581 (inactive) | 0.81 (inactive) | 0.182 (inactive) | 0.352 | 1.46 (inactive) | 0.525 (inactive) | 0.896
CCC(CC)C(O)C1C=CC2C(=O)N(c3ccccc3)C(=O)C2N1Nc1ccc([N+](=O)[O-])cc1 (stereo not given) | 0.205 | 0.0373 (inactive) | -0.639 (inactive) | -0.62 (inactive) | -0.68 (inactive) | 0.754 | 0.124 | 0.273 | 0.427 | 0.179 | -0.639 (inactive) | 0.342 | 6.6 (inactive) | 0.997 (inactive) | 0.136 (inactive) | 0.507 (inactive) | -0.469 | -0.272 (inactive) | -0.44 (inactive) | -1.03
O=C1C[C@@](C(=O)NCc2ccccc2)(c2ccc([N+](=O)[O-])cc2)[C@@H](c2ccc(CO)cc2I)N1CC12CC3CC(CC(C3)C1)C2 | 0.77 | -5.74 (inactive) | -1.67 (inactive) | -0.709 (inactive) | -0.038 (inactive) | 0.0117 | -0.246 | 0.585 | 0.825 | 2.06 | 0.832 (inactive) | -0.641 | 8.97 (active) | 1.41 (inactive) | 2.53 (inactive) | 0.301 (inactive) | 2.5 | -1.38 (inactive) | -4.29 (inactive) | -3.82
CC(=O)N1CC(C(O)C2C=CC3C(=O)NC(=O)C3N2Nc2ccc(Cl)cc2Cl)c2ccccc21 (stereo not given) | -0.0061 | -0.0847 (inactive) | -0.651 (inactive) | 1.21 (inactive) | -0.584 (inactive) | 0.543 | 0.16 | -0.291 | 0.545 | -0.123 | -1.14 (inactive) | 0.176 | 3.47 (inactive) | 1.36 (inactive) | -0.0499 (inactive) | 1.17 (inactive) | -0.746 | -0.849 (inactive) | -4.86 (inactive) | -2.57
COc1ccc([Si](C)(C)[C@H]2[C@H](CC(=O)N3Cc4ccccc4C[C@H]3CO)O[C@@]3(C(=O)N(Cc4ccc(N5C(=O)c6cccc7cccc5c67)cc4)c4ccccc43)[C@@H]2C)cc1 | -0.108 | -4.09 (inactive) | -0.67 (inactive) | 1.04 (inactive) | -1.35 (inactive) | 0.294 | 0.0102 | -0.0784 | 0.837 | 1.66 | 0.315 (inactive) | 0.0771 | 4.25 (inactive) | 1.36 (inactive) | 1.67 (inactive) | 1.09 (inactive) | 0.412 | -0.327 (inactive) | 0.252 (inactive) | -1.66
COc1cc(NN2C(C(O)c3cc(OC)c(OC)c(OC)c3)C=CC3C(=O)N(c4ccccc4)C(=O)C32)cc(OC)c1OC (stereo not given) | 0.582 | -2.99 (inactive) | -0.24 (inactive) | 0.243 (inactive) | -0.0967 (inactive) | 1.8 | 0.867 | -0.152 | 0.816 | -0.317 | -1.78 (inactive) | 1.02 | 2.73 (inactive) | -0.577 (inactive) | 1.27 (inactive) | -1.19 (inactive) | 1.07 | -3.35 (inactive) | -4.26 (inactive) | -6.87
Cc1cccc([C@H]2C[C@H]3C(I)=C[C@@H]2C(=O)[C@]32CO2)c1 | -0.243 | -0.478 (inactive) | -0.209 (inactive) | 1.76 (inactive) | 1.56 (inactive) | -0.0548 | -0.0762 | -0.404 | -0.481 | 0.0299 | -0.894 (inactive) | -0.0559 | -0.0459 (inactive) | 0.0962 (inactive) | 0.0129 (inactive) | -0.0624 (inactive) | 0.0314 | -0.942 (inactive) | -0.0919 (inactive) | -0.835
O=C(O)[C@H]1C[C@H]2C(=O)N[C@@H](Cc3ccccc3)C(=O)N2[C@H]1c1cccc(OCCO)c1 | 0.223 | -0.6 (inactive) | 0.28 (inactive) | 1.23 (inactive) | -0.178 (inactive) | 0.105 | 0.0663 | 1.42 | 1.71 | 1.9 | 0.262 (inactive) | 0.121 | 4.38 (inactive) | 0.547 (inactive) | -2.49 (inactive) | 0.204 (inactive) | 0.146 | -3.4 (inactive) | -4.87 (inactive) | -2.33
COCC(=C=CC[C@@H](O)c1cccc(OCCO)c1)CCO | 0.332 | -0.35 (inactive) | 0.65 (inactive) | -0.205 (inactive) | 0.671 (inactive) | 0.105 | 0.0051 | 1.96 | 0.675 | 1.23 | 0.355 (inactive) | 0.0091 | 2.3 (inactive) | 0.152 (inactive) | 0.691 (inactive) | 0.135 (inactive) | -0.094 | -0.274 (inactive) | -0.761 (inactive) | -0.334
